# Results as given in PubChem BioAssay (NCI).
# About 79,000 compounds went through this panel and 15% of them were active in at least one assay; those are over-represented in the sample as a whole. Values without a mark were called inactive. Calls of active or inactive are those of the source. No stated cut-off is given here; in the data, active means growth inhibition above about 70%; inactive means the rest.
# Legend:
# [1] = NCI Yeast Anticancer Drug Screen. Data for the rad50 strain (AID 155);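 further: 0% = growth of vehicle-only cultures of the same strain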; conditions: S. cerevisiae rad50 strain growth inhibition, hits give high values
# Method in brief: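 Readout: growth inhibition relative to vehicle-treated cultures. Compound exposure was carried out in a genetically defined yeast strain deficient in DNA damage repair.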
# [2] = NCI Yeast Anticancer Drug Screen. Data for the mec2-1 strain (AID 157); conditions: S. cerevisiae mec2-1 strain, hits give high values
# Method in brief: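 Using mec2-1 yeast: add compound, measure growth, express inhibition versus vehicle-treated cultures.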
# [3] = NCI Yeast Anticancer Drug Screen. Data for the sgs1 mgt1 strain (AID 161);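 further: 0% = growth of cultures given vehicle only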; conditions: S. cerevisiae sgs1 mgt1 strain, hits give high values
# Method in brief: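 Growth of a repair-deficient yeast mutant was monitored after compound treatment and expressed as inhibition relative to vehicle-treated cultures.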
# [4] = NCI Yeast Anticancer Drug Screen. Data for the cln2 rad14 strain (AID 165);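 further: 0% = growth equal to vehicle treated cultures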; conditions: S. cerevisiae cln2 rad14 strain, hits give high values
# Method in brief: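 Yeast strain cln2 rad14, bearing defects in cell cycle control and DNA repair, serves as the test system; values reflect growth inhibition compared with vehicle.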
# [5] = NCI Yeast Anticancer Drug Screen. Data for the bub3 strain (AID 167); conditions: S. cerevisiae bub3 mutant strain, hits give high values
# Method in brief: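 Readout: yeast growth inhibition, expressed relative to vehicle-only wells. The test organism is a mutant strain from a panel with lesions in DNA repair or checkpoint genes.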
# [6] = NCI Yeast Anticancer Drug Screen. Data for the mlh1 rad18 strain (AID 175); conditions: S. cerevisiae mlh1 rad18 strain growth inhibition, hits give high values
# Method in brief: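 Steps: expose repair-defective yeast to compound; measure growth; express inhibition against vehicle-treated controls.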
# [7] = at 5.0 µM (retest, dose inferred, filed as 0.5)
# [8] = at 50.0 µM (retest, dose inferred, filed as 5.0)
Structure (SMILES),"growth inhibition [1, 7]","growth inhibition [1, 8]",growth inhibition ([1]; at 50.0 µM),"growth inhibition [2, 7]","growth inhibition [2, 8]",growth inhibition ([2]; at 50.0 µM),"growth inhibition [3, 7]","growth inhibition [3, 8]",growth inhibition ([3]; at 50.0 µM),"growth inhibition [4, 7]","growth inhibition [4, 8]",growth inhibition ([4]; at 50.0 µM),"growth inhibition [5, 7]","growth inhibition [5, 8]",growth inhibition ([5]; at 50.0 µM),"growth inhibition [6, 7]","growth inhibition [6, 8]",growth inhibition ([6]; at 50.0 µM)
[Cl-].[La+3].[O-]/N=C(\c1ccccc1)c1ccccn1.[O-]/N=C(\c1ccccc1)c1ccccn1.[O-]/N=C(\c1ccccc1)c1ccccn1,42%,63%,63.3%,25%,60%,40.2%,31%,68%,43.2%,21%,34%,43.5%,42%,90% (active),67.3%,43%,68%,59.2%
O=S(NCc1ccccc1)c1ccccc1 (stereo not given),-2%,13%,25.6%,0%,8%,28.7%,-2%,-1%,43.3%,-3%,4%,39.4%,0%,10%,36.3%,-1%,15%,75.7% (active)
O=S(=O)(N/N=C/c1ccc(Cl)cc1Cl)c1ccccc1,-20%,-11%,-19.3%,-4%,-11%,-10.3%,10%,-14%,-12.4%,-16%,-15%,-26.9%,17%,22%,-16.6%,8%,4%,14%
O=C(CC(O)(CC(=O)OCc1ccccc1)C(=O)OCc1ccccc1)OCc1ccccc1,-3%,-23%,99.2% (active),-2%,-27%,99.5% (active),-4%,-22%,99.1% (active),11%,-10%,98.2% (active),-1%,-34%,99.4% (active),3%,-9%,99% (active)
N#CSCC(=O)c1ccccc1,93% (active),98% (active),98.8% (active),95% (active),99% (active),99.2% (active),95% (active),98% (active),97.5% (active),87% (active),99% (active),97.2% (active),94% (active),98% (active),99% (active),92% (active),98% (active),98.6% (active)
N#CSCCSCc1ccc(Cl)cc1,4%,99% (active),99.2% (active),25%,99% (active),99.5% (active),7%,99% (active),99.4% (active),-6%,99% (active),98.9% (active),-6%,99% (active),99.5% (active),6%,99% (active),99.3% (active)
Nc1nc(=O)n(C2OC(CO)C(O)C2O)cc1[N+](=O)[O-] (stereo not given),-10%,-9%,-5.75%,-6%,-15%,18.9%,-2%,-5%,4.45%,-40%,-13%,-10.2%,-7%,1%,-12.7%,1%,-5%,17.9%
Cc1ccc(O)c(Cc2ccc(Cl)cc2)c1,-146%,97% (active),74.7% (active),-54%,99% (active),99.8% (active),-56%,99% (active),64.3%,-80%,99% (active),99.5% (active),-76%,98% (active),99.6% (active),-119%,96% (active),99.6% (active)
Cc1c(C[n+]2cc3ccccc3cc2/C=N/O)ccc2ccccc12,1%,31%,19.1%,3%,39%,10.1%,2%,31%,5.5%,-2%,-6%,-3.1%,1%,19%,97.2% (active),1%,37%,16.8%
CCCCCCCCCCCCOC(=O)C[n+]1cccc(C(=O)Nc2ccccc2)c1,96% (active),98% (active),99.2% (active),97% (active),99% (active),99.4% (active),95% (active),99% (active),99.5% (active),96% (active),99% (active),98.9% (active),96% (active),98% (active),98.8% (active),99% (active),99% (active),99.2% (active)
